High-throughput results deposited in PubChem by National Center for Advancing Translational Sciences (NCATS).
The list is not random: actives were taken first. Their share in the collection is about 19%.
DT40 TDP1 no CPT: qHTS for Inhibitors of human tyrosyl-DNA phosphodiesterase 1 (TDP1): qHTS in cells in absence of CPT; DT40 Tdp1-/- hTDP1 cells, no CPT, ATP luminescence, 48 h; Potency, µM (doses to about 46.2 µM), usual class: inhibitors; 420,000 compounds, 15% hits; AID 686978, 2013; note: nearly all actives have a fitted effect of over 55% in size
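A cellular qHTS used chicken DT40 cells lacking endogenous Tdp1 but carrying stably transfected human TDP1. Compounds were applied without camptothecin, and cell growth kinetics were judged by ATP-dependent luminescence after ≥48 hr.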
HT1080 IDH1KD tx: qHTS for induction of synthetic lethality in tumor cells producing 2HG: qHTS for the HT-1080-IDH1KD cell line | HT-1080 IDH1 knockdown viability, ATP luminescence, 48 h | Potency, µM (highest dose often 46.1 µM), usual class: cytotoxic | 360,000 compounds, 2% hits
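HT-1080-IDH1KD cells (IDH1 knocked down), 750/well in RPMI with 5% FBS, treated with compound 48 h at 37 degrees C. Viability by CellTiter-Glo luminescence, normalised to DMSO and no-cell wells; concentration-response curves classed.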
IL-1B inflam inh: qHTS for Inhibitors of Inflammasome Signaling: IL-1-beta AlphaLISA Primary Screen. THP-1 LPS/ATP IL-1B secretion, AlphaLISA, 16 h; active compounds read low. activity change, % at 57.5 µM. 360,000 compounds, 4.7% hits; in the data active = activity change below about -50%; inconclusive = mostly about -30% to -49%
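Secreted IL-1B measured by AlphaLISA bead assay after 16 h compound exposure of THP-1 cells; compounds (final up to 57.5 uM) added 1 h before LPS (250 ng/mL) and ATP (1.25 mM) stimulation; lower signal means less secretion.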
DT40 TDP1 CPT: qHTS for Inhibitors of human tyrosyl-DNA phosphodiesterase 1 (TDP1): qHTS in cells in presence of CPT; chicken DT40 Tdp1-/-;hTDP1 cells + 20 nM CPT, ATP luminescence, 48 h; Potency, µM (doses to about 46.2 µM), actives largely listed as inhibitors; 420,000 compounds, 12% hits; note: nearly all actives have a fitted effect of over 55% in size
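Chicken DT40 Tdp1-/- cells stably complemented with human TDP1 were seeded at 400 cells/well in medium containing 20 nM camptothecin, exposed to pin-transferred compounds, and grown at 37 °C for at least 48 hr. Viability was read as ATP luminescence.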
HT1080NT lethal: qHTS for induction of synthetic lethality in tumor cells producing 2HG: qHTS for the HT-1080-NT fibrosarcoma cell line | HT-1080-NT fibrosarcoma viability, CellTiter-Glo ATP luminescence, 48 h | Potency, µM (top dose mostly 46.1 µM), usual class: cytotoxic | 360,000 compounds, 1.6% hits;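 note: NT is the 2HG producing partner of a matched IDH1 knockdown line; nearly all actives have a fitted effect of over 55% in size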
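Luminescent CellTiter-Glo readout after 48 hours of compound exposure at 37 degrees C defined viability of HT-1080-NT cells. Activity was normalized to DMSO wells and cell-free media wells; concentration-response curves were fitted and assigned curve classes.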
Of the large screens only hits and unclear results are named; the others gave an inactive call. Unless noted, calls come from the whole dose curve; as a rule, active = well fitted curve in the direction sought with a large enough effect; inconclusive = small, poorly fitted or top-dose-only effect, or another doubt; inactive = no such curve, though single readings can be large; an effect the other way counts as inactive or inconclusive.

CCOC(=O)C[C@H]1c2ccccc2S(=O)(=O)N1Cc1ccc(Cl)cc1	DT40 TDP1 no CPT 18µM, DT40 TDP1 CPT 11µM
O=C(CSc1oc(-c2ccco2)nc1S(=O)(=O)c1ccc(Cl)cc1)Nc1ccc(F)cc1	none (no result: HT1080 IDH1KD tx, IL-1B inflam inh, HT1080NT lethal)
Clc1ccc(-c2nc3c4ccccc4ccn3c2Cc2ccccc2)cc1	DT40 TDP1 no CPT 10.3µM, DT40 TDP1 CPT 16.4µM
O=C(CSc1nc2ccccc2nc1Cc1ccc(Cl)cc1)N1CCN(c2ccccc2)CC1	DT40 TDP1 no CPT inconclusive (no result: HT1080 IDH1KD tx, IL-1B inflam inh, HT1080NT lethal)
COc1ccc(S(=O)Cc2ccc(C(=O)N3CCN(c4cccc(C)c4C)CC3)o2)cc1 (stereo not given)	DT40 TDP1 no CPT 0.92µM, DT40 TDP1 CPT 0.58µM
CC(NC(=O)NCc1cccnc1)(C(F)(F)F)C(F)(F)F	none
O=C(CCSCc1ccc(Cl)cc1)N1CCN(c2ccccc2F)CC1	none (no result: HT1080 IDH1KD tx, IL-1B inflam inh, HT1080NT lethal)
COC1=C(N)C(=O)c2nc(C)ccc2C1=O	DT40 TDP1 no CPT 7.3µM, DT40 TDP1 CPT 5.2µM
Cc1c(C(=O)N2CCC(C)CC2)oc2ccc3c(c12)C(O)CC1(CCCCC1)O3 (stereo not given)	DT40 TDP1 no CPT inconclusive, HT1080 IDH1KD tx 9.2µM, DT40 TDP1 CPT 16.4µM, HT1080NT lethal inconclusive
COc1ccc(NC(=O)N2CCCC(C(=O)NCCc3ccccc3)C2)cc1 (stereo not given)	DT40 TDP1 no CPT inconclusive, DT40 TDP1 CPT inconclusive
CCCN(CC(=O)Nc1ccccc1C)C(=O)COc1c(C)cccc1C	DT40 TDP1 CPT inconclusive
Cc1cn([C@H]2C[C@H](O)[C@@H](CCC(=O)NCCc3cccs3)O2)c(=O)[nH]c1=O	none
O=C(C#Cc1ccccc1)Nc1ccc(F)cc1	DT40 TDP1 no CPT 12µM, HT1080 IDH1KD tx 18µM, IL-1B inflam inh -97, DT40 TDP1 CPT inconclusive, HT1080NT lethal 16µM
O=C1CCc2ccc(OCCCCN3CCN(c4cccc(Cl)c4Cl)CC3)cc2N1	DT40 TDP1 no CPT 15µM, DT40 TDP1 CPT 16µM
CC1SC(C)C(=O)N(CC(=O)Nc2ccc([N+](=O)[O-])cc2)C1=O (stereo not given)	none
O=C(CCn1c(=O)c2cccn2c2ccc(F)cc21)NCCc1ccccc1	DT40 TDP1 no CPT 18µM, DT40 TDP1 CPT 21µM
Cc1cc(C)n(-c2ccc(C(=O)Nc3cccc(S(=O)(=O)N(C)C)c3)cc2)n1	DT40 TDP1 no CPT 1.6µM, DT40 TDP1 CPT 1.8µM
CCc1c(C)c(C#N)c2nc3ccccc3n2c1-n1nc(C)cc1C	DT40 TDP1 no CPT inconclusive
O=C(Nc1cc(C2CC2)nn1-c1ccccc1)c1ccc(F)cc1	none
c1ccc(Nc2c(-c3ccco3)nc3ccccn23)cc1	DT40 TDP1 no CPT 23.1µM, IL-1B inflam inh inconclusive, DT40 TDP1 CPT inconclusive
Oc1cccc(CN2CCN(c3ncc(Cc4ccccc4)cn3)CC2)c1	DT40 TDP1 no CPT inconclusive, DT40 TDP1 CPT inconclusive
C[C@@H]1CN([C@H](C)CO)C(=O)Cc2cc(NC(=O)Cn3cnnn3)ccc2O[C@@H]1CN(C)Cc1ccc(Cl)c(Cl)c1	DT40 TDP1 no CPT inconclusive, IL-1B inflam inh -59, DT40 TDP1 CPT 18µM
CCCNC(=O)Nc1cc(OCC)c(N2CCOCC2)cc1OCC	DT40 TDP1 no CPT 18µM, DT40 TDP1 CPT inconclusive
c1ccc(-c2nnc(N3CCN(c4ccccn4)CC3)c3ccccc23)cc1	DT40 TDP1 no CPT inconclusive, IL-1B inflam inh -73, DT40 TDP1 CPT inconclusive
COc1ccc(NC(=O)COc2ccc(-n3cnnn3)cc2)cc1OC	DT40 TDP1 no CPT 23µM, DT40 TDP1 CPT inconclusive
Cc1cccc(N2C(=O)C(Cl)=C(Nc3c(C)n(C)n(-c4ccccc4)c3=O)C2=O)c1C	DT40 TDP1 no CPT inconclusive, DT40 TDP1 CPT inconclusive
